# Measurements as given in PubChem BioAssay (NCATS).
# Records with an inconclusive call do not appear. Values without a mark were called inactive. Activity calls are given as the source filed them. Calls follow the shape of the full dose curve. Residues, ends and D or L forms follow the SMILES beside them. *: point of attachment. Octanoyl = CCCCCCCC(=O)*
# Assay: qHTS for inhibitors of Rabies Virus screened against the NCATS CANVASS Library (AID 1347402); also: 0% is about no effect
# Conditions: Rabies virus infection cell assay; series mostly up to 45.9 µM
Structure (SMILES),outcome,"activity change, negative = inhibition"
C/C=C(/CO)C(=O)O[C@@H]1[C@H](O)[C@@H](C(=O)OC)O[C@@H]2C[C@H]3OC(n4cnc5c(N)ncnc54)[C@H](OC)[C@H]3O[C@@]12O (stereo partly drawn),inactive,–
CO[C@@H]1[C@H](O)[C@@H](C)O[C@@H](OC[C@@H]2C(C)OC(=O)/C=C/[C@H](C)C(O[C@@H]3O[C@H](C)CC4(OC(=O)O[C@@H]4C)C3O)[C@@H](C)CC(C)C(=O)CC[C@H]3OC23)[C@@H]1OC (stereo partly drawn),inactive,–
C=C[C@]1(C)CC[C@@H]([C@H](C)C(=O)CC=C(C)C)O1,inactive,–
CC(C)=CCCC(C)(O)[C@H]1CC=C(C)C(O)C1 (stereo partly drawn),inactive,–
COc1cc2c(cc1OC)[C@@H](c1ccc3c(c1)OCO3)C(C)C(C)C2=O (stereo partly drawn),inactive,–
O=C(O)CC1OC(=O)c2c(O)cccc21 (stereo not drawn),inactive,–
C=CC(C)(C)C(=O)[C@@H](C)[C@@H]1CC[C@](C)(C=C)O1,inactive,–
C=C[C@](Cl)(CBr)CCC=C(C)C,inactive,–
C[n+]1cc2cc(C(N)=O)[nH]c3c(=N)c(Cl)c(N)c1c23,inactive,–
O=C1CCC(=O)N(O)CCCCCNC(=O)CCC(=O)N(O)CCCCCNC(=O)CCC(=O)N(O)CCCCCN1,inactive,–
C/C(=C\[C@H](C)C(=O)/C=C/CC1CC(=O)NC(=O)C1)[C@@H]1OC(=O)CCCC/C=C/[C@H](O)[C@@H](O)[C@@H]1C,inactive,–
CCCCCCCCCCCCCCCC(=O)OC/C=C(\C)CCCC(C)CC(C)C(C)C (stereo not drawn),inactive,–
C[C@@]12CCC[C@@](C)(C(=O)OP(=O)(O)OC[C@H]3O[C@@H](n4cnc5c(N)ncnc54)[C@H](O)[C@@H]3O)[C@H]1C[C@@H](O)[C@@]13C[C@@H](CC[C@@H]21)[C@](C)(O)C3,inactive,–
C[C@H]1C[C@@H]([C@@H]2CC[C@]34O[C@H](CC[C@@]35C[C@H](C)C(=O)O5)CN24)OC1=O,inactive,–
CC(O)/C=C/C1(O)C(C)(C)CC(O)CC1(C)O (stereo not drawn),inactive,–
CCCCCCCC(=O)N[C@@H](CC(C)C)C(=O)N[C@H](C=O)CCC(=O)O (Octanoyl-Leu-Glu-aldehyde),inactive,–
C=C1C[C@]23C=CC(=O)[C@@](C)(CCCC(C)C(=O)N[C@@H](CO)C(=O)O)[C@@H]2C[C@@H]1CC3 (stereo partly drawn),inactive,–
COc1ccc([C@@H]2c3cc(OC)c(OC)cc3C(=O)[C@H](C)C2C)cc1OC (stereo partly drawn),–,-3.53% [at 9.14 µM]
CO[C@@H]1[C@H](O)[C@@H](C)O[C@@H](OC[C@H]2/C=C/C=C/C(=O)C(C)C[C@H](C)C(O[C@@H]3O[C@H](C)CC4(OC(=O)O[C@@H]4C)C3O)[C@@H](C)/C=C/C(=O)OC2C)[C@@H]1OC (stereo partly drawn),inactive,–
O=c1cc(-c2ccc(O)cc2)oc2c([C@@H]3OC(CO)[C@H](O)[C@@H](O)[C@H]3O)c(O)cc(O)c12 (stereo partly drawn),inactive,–
C[C@@]12CCC[C@@](C)(C(=O)O)[C@H]1C[C@@H](O)[C@@]13C[C@@H](CC[C@@H]21)[C@](C)(O)C3,inactive,–
COc1cc(O)c2c3c(c(O)cc(C)c13)C(=O)OC2,inactive,–
CS/C=C/C(N)=O,inactive,–
CN1CCc2cc3c(c4c2[C@H]1[C@@H](O)c1ccccc1-4)OCO3,inactive,–
C=C(C)CC[C@H](Cc1c(O)cc(O)c2c1O[C@H](c1ccc(O)cc1O)CC2=O)C(=C)C,inactive,–
O=C1OC(CCO)c2cccc(O)c21 (stereo not drawn),inactive,–
C=C[C@]1(C)CC[C@@H]([C@H](C)C(=O)/C=C/C(C)C)O1,inactive,–
CC1(C)CCC[C@]2(C)[C@@H]1CC[C@@]13C[C@@H](CC[C@H]12)C(C)(O)C3 (stereo partly drawn),inactive,–
